Bioassay records as filed in PubChem.
Sampled rows, rich in hits. Any-hit rate of the full collection: about 6.6%.
KB-V1 cytotox: KB-V1 MDR subline cytotoxicity; KB-V1 MDR cells viability, CellTiter-Glo, 72 h; Potency, µM (highest dose often 46.1 µM), usual class: cytotoxic; actives 3.4% (n = 400,000); AID 1347076; note: % is set by controls: 0 for no effect and ±100 for the full control effect; nearly all actives have a fitted effect of over 60% in size
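In this primary screen, KB-V1 cells overexpressing P-gp are incubated with library compounds (lowest to highest concentration) for 72 h at 37 degrees C before a luminescent ATP viability read.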
SW480 rerep: induces DNA re-replication in SW480 colon adenocarcinoma cells | SW480 DNA re-replication, Hoechst DNA content imaging, 48 h | Potency, µM (highest dose often 46.1 µM), without a hit: at the highest dose re-replication activation, usual class: activators | actives 1.8% (n = 340,000) | AID 624297; note: % of control where 0% means no effect; nearly all actives have a fitted effect of over 55% in size
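First, 250 cells per well were seeded. Next, compound or vehicle (23 nL) was pinned in, plates sat 48 hr at 37 C. Finally Hoechst was added for 40 min before fluorescence scanning.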
KB-3-1 cytotox: kills parental KB-3-1 adenocarcinoma cells; AID 1347075; actives 1.4% (n = 400,000); KB-3-1 viability, CellTiter-Glo ATP luminescence, 72 h; Potency, µM (series often up to 46.1 µM), hits mostly cytotoxic; note: % is set by controls: 0 for no effect and ±100 for the full control effect; nearly all actives have a fitted effect of over 60% in size
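Here the drug-naive KB-3-1 line serves as comparator for MDR sub-line selectivity; cells received compound titrations, 72 h at 37 °C, then CellTiter-Glo readout.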
MCF10A rereplic: inducers of DNA re-replication in MCF 10A breast cells | MCF 10A DNA re-replication, Hoechst nuclear intensity, 48 h | Potency, µM (top dose mostly 46.1 µM), for the others: at the highest dose activity, positive = re-replication, most hits filed as activators | actives 2.9% (n = 350,000) | AID 624296; note: % of control where 0% means no effect; nearly all actives have a fitted effect of over 50% in size
RGS4 inh: inhibitors of human regulator of G protein signaling 4. Transcreener GDP fluorescence polarization, RGS4-accelerated GTP hydrolysis. Potency, µM (doses to about 114 µM), for inactives: at the highest dose activity change, negative = inhibition, most hits filed as inhibitors. actives 0.039% (n = 390,000). AID 504845; note: % is set by controls: 0 for no effect and ±100 for the full control effect; nearly all actives have a fitted effect of over 75% in size
Target sequence (P49798 whole entry, looked up): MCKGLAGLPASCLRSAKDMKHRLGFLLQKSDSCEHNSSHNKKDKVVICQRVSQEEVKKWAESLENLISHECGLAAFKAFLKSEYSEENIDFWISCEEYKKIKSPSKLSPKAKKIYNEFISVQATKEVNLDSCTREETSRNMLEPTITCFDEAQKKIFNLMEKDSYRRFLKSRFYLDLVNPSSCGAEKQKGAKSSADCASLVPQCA
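MLSMR compounds (23 nl, pin-transferred) preincubated 10 min at room temperature with a 500nM (2x) first reagent, then RGS4 at 900nM (2x) plus Transcreener GDP mix added; fluorescence polarization (620/688 nm) read before and after 90 min at 30 °C.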
PTAP TSG101 blk: blocks PTAP/TSG101 interaction to inhibit HIV-1 budding; Q99816; Fluorescence polarization, FITC-PTAP peptide / Tsg101 binding; Potency, µM (top dose mostly 115 µM), for inactives: top-dose activity change, negative = inhibition, most hits filed as inhibitors; 340,000 tested, under 10 active; AID 493005; active = well fitted inhibition curve with a large enough effect in the main read-out, with a control signal flat, not every such curve was filed as active; inconclusive = small, poorly fitted or top-dose-only effect, or effect the other way, or a change in a side signal; inactive = no such curve, though single readings can be large or run the other way; note: % of control where 0% means no effect
Target sequence (Q99816 whole entry, looked up): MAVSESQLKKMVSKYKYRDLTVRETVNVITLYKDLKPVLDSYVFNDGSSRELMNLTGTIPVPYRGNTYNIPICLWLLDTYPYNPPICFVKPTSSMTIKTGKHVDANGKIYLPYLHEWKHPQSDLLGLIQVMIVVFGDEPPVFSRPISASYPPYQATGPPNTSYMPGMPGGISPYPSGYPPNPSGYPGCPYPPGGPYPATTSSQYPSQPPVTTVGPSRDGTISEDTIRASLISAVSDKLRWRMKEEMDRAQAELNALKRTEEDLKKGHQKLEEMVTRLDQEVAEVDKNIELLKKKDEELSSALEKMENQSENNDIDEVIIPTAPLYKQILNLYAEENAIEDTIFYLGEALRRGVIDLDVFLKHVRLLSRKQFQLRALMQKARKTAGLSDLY
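Tsg101 binding domain (10 uM final) was mixed with compound and a FITC-labeled PTAP peptide (50 nM final) in HEPES pH 7.5 buffer with NaCl, Tween 20, EDTA and TCEP; fluorescence polarization was read after 20 min at r.t.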
Active calls of the source: *; i = inactive; u = inconclusive; x = not tested or not shown; ! = not active in a repeat; [ ] = remark or other dose. Unless noted, calls come from the whole dose curve; as a rule, active = well fitted curve in the direction sought with a large enough effect; inconclusive = small, poorly fitted or top-dose-only effect, or another doubt; inactive = no such curve, though single readings can be large; an effect the other way counts as inactive or inconclusive. Potency is the fitted concentration of half-maximal effect.

SMILES	KB-V1 cytotox	SW480 rerep	KB-3-1 cytotox	MCF10A rereplic	RGS4 inh	PTAP TSG101 blk
CC(Nc1oc(-c2ccc(COc3ccccc3)o2)nc1C#N)c1ccccc1 (configuration not stated)	i	x	i	x	8%	x
COc1ccc(NC(=O)Cn2c(=O)n(Cc3ccccc3)c(=O)c3oc4ccccc4c32)cc1Cl	i	x	i	x	-29%	x
c1ccc(CN2C3=NCCN3c3ccccc32)cc1	i	u	i	-2%	3%	-1%
COc1ccc(-c2ccc(-c3nc4ccc(C)cn4c3NC3CCCCC3)cc2OC)cc1	16µM*!	u	u	u	-7%	0%
Fc1cccc(CN2CCc3nc(Nc4ccc5c(c4)OCCO5)ncc3C2)c1F	i	x	i	x	-11%	x
O=[N+]([O-])c1cc(-n2cccc2)ccc1N1CCOCC1	6.5µM*	-6%	u	-2%	17%	-1%
c1ccc(CC[n+]2ccncc2)cc1	i	x	i	x	x	x
CC(C)CNC(=O)c1coc(=O)c(Br)c1	u	u	6.3µM*	21µM*	6%	-6%
COc1cc(-c2nc3ccc(C)cn3c2Nc2ccc3c(c2)OCCO3)ccc1O	i	8%	i	21µM*	-16%	-1%
Cc1ccc(C)c(Nc2cc(C(=O)NC3CCCCC3)c3ccccc3n2)c1	i	x	i	x	-9%	x
Cc1c(C(=O)Nc2ccc(Cl)cc2)c2ccccn2c1C(=O)c1ccccc1	u	u	u	26µM*	1%	-10%
CN(C)c1ccc(/C=C(\Cl)c2nc3ccccc3s2)cc1	u	u	i	7.3µM*	-11%	-2%
Cc1nn(Cc2c(Cl)cccc2Cl)c(C)c1NC(=O)c1cn(-c2ccccc2)nc1-c1ccccc1	9.2µM*	8.2µM*	8.2µM*	4.5µM*	-8%	-5%
CCOC(=O)C1CCCN(C(=O)c2ccc3c(c2)N(Cc2ccc(Cl)cc2)C(=O)c2ccccc2S3=O)C1 (configuration not stated)	i	x	i	x	8%	x
CC1CCCCN1S(=O)(=O)c1ccc(S(=O)(=O)NCCc2ccncc2)cc1 (configuration not stated)	21µM*	-18%	i	0%	-2%	-9%
COc1ccc(-c2cn[nH]c2-c2ccc(OCc3ccccc3)cc2O)cc1OC	u	u	u	u	-51%	0%
COc1ccc(C(=O)Nc2cccc(C(=O)OCc3cc(=O)n4nc(C5CC5)sc4n3)c2)cc1	u	x	i	x	-25%	x
COC(=O)C[C@H]1c2cc(C(F)(F)F)ccc2S(=O)(=O)N1C(C)C	i	x	i	x	x	x
N=C1SCC(=O)N1c1ccc(Cl)cc1	u	u	15µM*	0%	-19%	-6%
O=c1oc2c(CN3CCOCC3)c(O)ccc2c2c1CCCC2	i	-4%[9.22 µM]	i	-1%	-4%	-3%
Cc1ccc(-c2nn(CC(=O)N(C)C)c(=O)c3ccccc23)cc1S(=O)(=O)N(C)C	i	-11%	i	2%	-9%	-5%
Cc1cc(C)n(Cc2ccc(NC(=O)c3nn(C)cc3[N+](=O)[O-])cc2)n1	u	2.9µM*	i	2.3µM*	-19%	-7%
Cc1ccc(-c2c[n+](Cc3ccc(Cl)c(Cl)c3)c3n2CCC3)cc1	i	60%	3.7µM*	u	-13%	-2%
Cc1sc2nc(-c3ccccn3)[nH]c(=O)c2c1-c1ccccc1	i	23µM*	u	u	u	-4%
COc1cc(/C=N\NC(=O)c2ccccc2F)ccc1Oc1ccc([N+](=O)[O-])cn1	7.3µM*	u	u	23µM*	-6%	-1%
SMILES	KB-V1 cytotox	SW480 rerep	KB-3-1 cytotox	MCF10A rereplic	RGS4 inh	PTAP TSG101 blk
CCN1CCN(CC(=O)Nc2cc(S(=O)(=O)N(CC)c3ccccc3)ccc2Cl)CC1	i	u	i	21µM*	3%	-12%
CC1(C)CC(C(CC(=O)O)c2ccccc2)CCO1 (configuration not stated)	i	-4%	i	-6%	-2%	5%
COc1ccc(CNc2nc(-c3ccccc3)nn2S(=O)(=O)c2ccccc2)cc1	i	x	i	x	4%	x
CC(=O)c1sc(N/N=C/c2cccc([N+](=O)[O-])c2)nc1C	i	11%	i	17%	34%	-2%
COC(=O)C1=CN(c2c(C)cc(C)cc2C)C(N)=C(C#N)C1c1ccccc1 (configuration not stated)	u	x	i	x	x	x
Cc1ccc(CCNc2ncnc3onc(C)c23)cc1	i	x	2.9µM*	x	-28%	x
Oc1ccc(Nc2nc(NCC3CCCO3)c3ccccc3n2)cc1 (configuration not stated)	i	14%	i	u	27%	-8%
COc1cccc2sc(N(Cc3cccnc3)C(=O)c3ccc4c(c3)OCCO4)nc12	x	x	x	x	-31%	x
Cc1sc2ncn(CC(=O)N(C)c3cccc(C(F)(F)F)c3)c(=O)c2c1S(=O)(=O)N1CCN(c2ncccn2)CC1	i	x	i	x	30%	x
CCn1c2ccccc2c2cc(CN3CCN(S(C)(=O)=O)CC3)ccc21	3.3µM*	12%	i	22%	-3%	-2%
O=C(CN1C(=O)CC(c2ccc(F)cc2)=Nc2ccccc21)NCc1ccccc1Cl	i	x	i	x	-5%	x
CCOC(=O)c1[nH]c(C)c(CCC(=O)Nc2ccccc2C(=O)OC)c1C	u	x	i	x	16%	x
Cc1c(C(=O)Nc2ccc(Cl)cc2)c2ccccn2c1C(=O)c1ccc([N+](=O)[O-])cc1	i	19%	i	6%	10%[56.9 µM]	-9%
COc1cc2c(cc1OC)C(COc1ccccc1OC)N(C(=O)COc1ccc(Cl)cc1)CC2 (configuration not stated)	21µM*	x	i	x	0%	x
Cc1nn(C(=O)c2ccc(Cl)cc2)c(C)c1S(=O)(=O)N1CCCCCC1	i	x	i	x	18%	x
CCN(CC1COc2ccccc2O1)S(=O)(=O)c1ccc(C)cc1 (configuration not stated)	23µM*	15%	i	22%	5%	-2%
O=C(Nc1ccccc1-c1ccccc1)C1CCCN(c2ncccn2)C1 (configuration not stated)	21µM*	0%	i	-3%	37%	x
COc1ccc(/C=C/C(=O)c2ccccc2)cc1COc1ccccc1F	u	15µM*	i	u	-6%	0%
O=C(O)c1ccc(Nc2nc(-c3ccccc3)nc3ccccc23)cc1	i	-1%	i	9%	u	-7%
COCC(C)N1C(=O)Cc2c1nc(N)c1c(N)nc(N3CCN(c4ccccc4F)CC3)c(C#N)c21 (configuration not stated)	u	u	u	12µM*	-27%	-6%
